Assay results from PubChem BioAssay (NCATS).
Records with an inconclusive call do not appear. A number with no mark means an inactive call. Calls come from the whole dose curve; as a rule, active = well fitted inhibition curve with a large enough effect; inconclusive = small, poorly fitted or top-dose-only effect; inactive = flat fitted curve, though single readings scatter.
% is set by controls: 0 for no effect and ±100 for the full control effect.

The compounds below were run against Calcium and integrin-binding protein 1 (Homo sapiens) (UniProt Q99828) (assay: Primary qHTS for Identification of Calcium Integrin Binding Protein 1 (CIB1) Competitor (AID 1508620;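 note: GST tagged CIB1 binding a fluorescein labelled alphaIIb integrin peptide tracer; top concentration of the series differs between compounds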)). Conditions: CIB1-GST / FITC-alphaIIb peptide fluorescence polarization; series mostly up to 114 µM; activity change, negative = inhibition: at the top concentration.
Chain of Calcium and integrin-binding protein 1 (Homo sapiens) (Q99828 whole entry, looked up): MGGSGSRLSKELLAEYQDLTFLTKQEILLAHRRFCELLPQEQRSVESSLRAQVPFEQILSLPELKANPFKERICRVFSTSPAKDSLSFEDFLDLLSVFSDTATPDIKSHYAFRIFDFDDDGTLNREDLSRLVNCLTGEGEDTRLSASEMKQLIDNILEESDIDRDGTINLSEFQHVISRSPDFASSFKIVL
Method in brief: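 CIB1-GST (1 uM final) and compound incubated 15 min at room temperature before adding FITC-alphaIIb peptide tracer (100 nM final). Competition for binding read by fluorescence polarization (ex 480, em 540) after another 15 min at room temperature.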
`Cn1nnnc1Sc1ncnc2scc(-c3ccc([N+](=O)[O-])cc3)c12` was tested, and the “activity change, negative = inhibition” value was -17.5%. With `O=C1NC(=O)/C(=C/c2ccco2)N1` the “activity change, negative = inhibition” value was -2.71%. In the case of `O=C(Cc1ccc(Cl)c(Cl)c1)Nc1ccc([S+](=O)([O-])Nc2ccccn2)cc1`, the “activity change, negative = inhibition” value is reported as -11.4%. For `Oc1ccc(CNc2ccc(C(F)(F)F)cc2Cl)c2cccnc12`, the “activity change, negative = inhibition” value was -2.74%. `CC(C)(C)OC(=O)N1CCN(c2ccc(NCc3ccc(-c4ccc(C#N)cc4)o3)cn2)CC1` was tested, and the “activity change, negative = inhibition” value was -1.79%. For `Cc1cc(C)nc(NC(=S)N2CCN(c3ccc4ccccc4c3)CC2)c1`, the “activity change, negative = inhibition” value was -13.3%. For `Cc1ccc(C[C@H](C(=O)O)N2C(=O)c3ccc(C(=O)O)cc3C2=O)c(C)c1`, the “activity change, negative = inhibition” value was -1.39%. In the case of `CC1=C(C(=O)Nc2ccon2)C(c2ccccc2Br)N=C(Nc2nc3ccccc3o2)N1` (stereo not drawn), the “activity change, negative = inhibition” value is reported as -0.654%. In the case of `CCCCN(C)C(=O)Cn1nc(-c2ccncc2)ccc1=O`, the “activity change, negative = inhibition” value is reported as 5.97%. In the case of `CC(=O)Nc1sc2c(c1-c1csc3ccccc13)CCNC2`, the “activity change, negative = inhibition” value is reported as 12.3%. With `COc1ccc(O)c(C2Nc3ccccc3C(=O)N2Cc2ccccc2)c1` (stereo not drawn) the “activity change, negative = inhibition” value was -0.281%. In the case of `O=[S+]([O-])(Nc1ccc(C2CCNCC2)cc1)c1ccc(NCc2ccc(Cl)cc2O)cc1`, the “activity change, negative = inhibition” value is reported as -21.2%. In the case of `CCOC(=O)C1CCN(C(=O)C(C)(C)NC(=O)Nc2ccc3ccccc3c2)CC1`, the “activity change, negative = inhibition” value is reported as -18.8%. In the case of `c1cncc(-c2ccc(CNc3nc(N4CCCC4)nc4ccccc34)cc2)c1`, the “activity change, negative = inhibition” value is reported as 14.6%. With `O=C(CCc1ccccc1)Nc1ncnc2c1C(c1ccccc1)c1c(ccc3ccccc13)O2` (stereo not drawn) the “activity change, negative = inhibition” value was 0.23%. In the case of `O=C(Nc1ccc(Cl)c(Cl)c1)Nc1ccc(-c2ccncc2)s1`, the “activity change, negative = inhibition” value is reported as -0.361%. With `O=S(=O)(c1ccc2c(c1)OCCO2)C1CCN(S(=O)(=O)c2c(F)cccc2F)CC1` the “activity change, negative = inhibition” value was -1.55%. In the case of `CC(=O)Nc1sc2c(c1-c1ccc(-c3nn[nH]n3)cc1)CCNC2`, the “activity change, negative = inhibition” value is reported as 15.7%. For `N#CC1CCN(c2nc(-c3ccc(Br)cc3)cs2)CC1`, the “activity change, negative = inhibition” value was 1.95%. With `COc1ccc2nc(-c3cccc(F)c3)sc2c1` the “activity change, negative = inhibition” value was 0.412%. With `Cc1c(C(=O)NCC2CCCO2)[nH]c2c1C(=O)CC(c1ccco1)C2` (stereo not drawn) the “activity change, negative = inhibition” value was -3.97%. `Cc1ccc(OCCn2c(CCNC(=O)Cc3cccc(F)c3)nc3ccccc32)cc1` was tested, and the “activity change, negative = inhibition” value was 6.44%. `Cc1cc(NS(=O)(=O)c2ccc(NC(=O)CCc3ccc(Cl)c(Cl)c3)cc2)no1` was tested, and the “activity change, negative = inhibition” value was -18.1%.
